# About 83,000 compounds went through this panel and 20% of them were active in at least one assay; those are over-represented in the sample as a whole.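 Values shown are percent growth following 48 h exposure of cells in 96-well plates to a single concentration of compound; below 10 was considered active.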 Values without a mark were called inactive. Calls of active or inactive are those of the source.
# Columns and labels:
# Assay in all cases: NCI-60 one-dose screen, 48 h (100 = growth as untreated, 0 = no growth, -100 = all killed)
# Conditions in all cases: 10 µM unless noted
# [1] = test system: RPMI-8226 leukemia
# [2] = test system: OVCAR-8 ovarian
# [3] = test system: OVCAR-5 ovarian
# [4] = test system: OVCAR-4 ovarian
# [5] = test system: SK-OV-3 ovarian
# [6] = test system: IGROV1 ovarian
# [7] = test system: OVCAR-3 ovarian
# [8] = test system: HS 578T breast
# [9] = test system: NCI/ADR-RES ovarian
# [10] = test system: T-47D breast
Compound,growth [1],growth [2],growth [3],growth [4],growth [5],growth [6],growth [7],growth [8],growth [9],growth [10]
Cc1ccc(F)cc1NC(=O)c1cc(Cl)ccc1Nc1ccccc1,32.2%,27.3%,70.2%,51.6%,82.8%,71%,53.4%,90.4%,40.1%,37.1%
O=c1oc2ccc(F)cc2c(=O)n1-c1ccc(Cl)cc1F,-23.1% (active),9.27% (active),17.6%,13.3%,-11.5% (active),18.9%,8.61% (active),-0.15% (active),2.98% (active),-19% (active)
Nc1nonc1-n1nncc1-c1cccnc1,105%,111%,110%,98.8%,104%,103%,116%,101%,105%,93.9%
CCOC(=O)C1(Cc2ccccc2)CCN(Cc2cccc(OC)c2O)CC1,9.49% (active),3.17% (active),42.4%,17.2%,17.5%,-8.64% (active),22.8%,28.6%,6.98% (active),17.2%
CCN1CCN(C(=S)SCC(=O)Nc2nc3ccc(C)cc3s2)CC1,94.7%,91.9%,95.3%,86.2%,102%,72%,106%,112%,103%,87.8%
COc1cc2nc(-c3cnc(N(C)C)nc3)nc(NC3CCN(Cc4ccccc4)CC3)c2cc1OC,-50.5% (active),-42.9% (active),-94.8% (active),-93.5% (active),-68% (active),-76.4% (active),-85.1% (active),-47% (active),-54.1% (active),-46.6% (active)
O=C(N/N=C/c1ccccc1O)C(=O)Nc1ccc(F)cc1,52.2%,38.7%,64.8%,27.2%,59.1%,53%,27.7%,74.6%,18.1%,52.6%
CSc1nc2c(c(=O)[nH]1)N=C1c3ccccc3C(=O)C1C(c1ccccc1)N2 (centres undefined),36.2%,61.3%,82.5%,72.6%,64.3%,17.4%,-12% (active),48.2%,38.3%,43.9%
O=C(NN1C(=O)CSC1c1ccc(Cl)cc1)c1[nH]c2ccc(F)cc2c1-c1ccccc1 (centres undefined),25%,35.2%,72%,47.4%,87.2%,36.8%,47.9%,94.6%,43.3%,52.1%
O=C(Nc1ncc(Cc2cccc(C(F)(F)F)c2)s1)C1COc2ccccc2O1 (centres undefined),76.9%,89.9%,87.4%,84.6%,100%,86.8%,90.6%,65.4%,87.3%,67.1%
CCCCCCn1c(=N)n(CC(O)COc2cccc(C)c2)c2ccccc21 (centres undefined),-24.8% (active),-67.1% (active),-7.84% (active),-31.9% (active),37.3%,-58.1% (active),23.3%,-5.09% (active),-2.54% (active),52.6%
CC1=CCC(OC(=O)C(C)(C)CCC(O)(C(=O)OC2(C(C)C)CCC3(C)OC3C2)C(C)C)(C(C)C)CC1 (centres undefined),-37.8% (active),-41.7% (active),-77.9% (active),-84.1% (active),-92.2% (active),-60.5% (active),-97% (active),-7.09% (active),-9.23% (active),-55.2% (active)
Cc1cccc(NC(=O)c2sc3nc4c(cc3c2N)CCCC4)c1C,7.76% (active),23%,44.1%,65.3%,32.5%,40.7%,-10.1% (active),25.1%,-15.8% (active),36.3%
O=C(COc1cc(O)c2c(=O)cc(-c3ccccc3)oc2c1)Nc1ccccc1C(F)(F)F,54.8%,29%,62.9%,-50.1% (active),44.1%,40.3%,-2.06% (active),15.5%,51.2%,14.3%
COc1ccc(-c2nc(N3CCN(C(=O)C4CCCCC4)CC3)c3c4c(sc3n2)CCCC4)cc1,2.49% (active),-44.7% (active),35.6%,-85.4% (active),81%,33.7%,-38.3% (active),12.8%,84.2%,3.68% (active)
COc1ccc(C2=Nn3c(NN)nnc3SC2)cc1,104%,96.4%,108%,101%,105%,96%,111%,96%,102%,96.1%
O=C(O)c1cn(C2CC2)c2cc(N3CCN(C(=O)C[n+]4ccccc4)CC3)c(F)cc2c1=O,106%,105%,104%,89.4%,110%,109%,107%,99.3%,105%,94.2%
COc1ccc(Cn2c(Br)c3c(c2-c2cc(OC)c(OC)c(OC)c2)CCc2sc(NC(C)=O)nc2-3)cc1,53.5%,60.4%,96.8%,49.8%,35.5%,6.54% (active),-14.4% (active),24.6%,27.1%,37.2%
COc1cc(-c2c3c(cn2S(=O)(=O)c2ccccc2)-c2nc(N)sc2CC3)cc(OC)c1OC,25.3%,32.7%,43.4%,56%,12.6%,31.6%,-43.5% (active),23%,14.9%,44%
O=c1oc2ccc(Cl)cc2c(=O)n1-c1cc(C(F)(F)F)cc(C(F)(F)F)c1,-26% (active),7.66% (active),25.2%,18.1%,-10.6% (active),16%,7.95% (active),-15.1% (active),5.39% (active),-9.71% (active)
O=C1NC(=S)NC(=O)C1=Cc1cn(Cc2cn(Cc3cccc4ccccc34)nn2)c2ccccc12,104%,102%,89.6%,92.2%,111%,82.6%,102%,81.9%,96.5%,105%
CCCCOCc1cc(CN2CCN(C)CC2)c(O)c2ncccc12,48.2%,27.1%,73%,31.1%,42.5%,80.8%,23.9%,79.3%,5.45% (active),67.3%
Oc1[nH]c2ccccc2c1N=Nc1nnc2n1N=C(c1ccccc1)CS2,92.8%,59.1%,101%,59.6%,89.8%,97.5%,88.4%,72%,105%,64.3%
O=c1oc2ccc(Cl)cc2c(=O)n1-c1ccc(Cl)cc1F,-28.5% (active),8.62% (active),24.6%,11%,-2.36% (active),14.3%,5.29% (active),–,6.2% (active),-12% (active)
O=C(Nc1ccc(C23CC4CC(CC(c5ccccc5)(C4)C2)C3)cc1)c1cccs1,41.1%,57.5%,100%,58%,99.3%,92.8%,71.1%,92.7%,58%,49.2%
